Assay outcomes: PubChem BioAssay, National Center for Advancing Translational Sciences (NCATS)
Rows were chosen to be rich in hits. Some 4.8% of all compounds tested hit in one or more screens of this group.
ATXN viability – cell viability loss in ATXN counter-screen; S2 cells (HEK-293 line with an ATXN2-luciferase reporter) viability, CellTiter-Fluor protease fluorescence, 24 h; Potency, µM (top dose mostly 56.7 µM), usual class: cytotoxic; actives 0.49% (n = 400,000); further: potency means the concentration at half of the fitted maximal effect; nearly all actives have a fitted effect of over 40% in size
IL1B secr inh – blocks inflammasome-driven IL-1 beta release. THP-1 LPS/ATP IL-1B secretion, AlphaLISA, 16 h; stronger effect = lower value. activity change, % at 57.5 µM. actives 4.7% (n = 360,000); in the data active means activity change below about -50%; inconclusive means mostly about -30% to -49%; further: on the % scale 0 is the no-effect control and ±100 the full control effect
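Secreted IL-1B measured by AlphaLISA bead assay after 16 h compound exposure of THP-1 cells; compounds (final up to 57.5 uM) added 1 h before LPS (250 ng/mL) and ATP (1.25 mM) stimulation; lower signal means less secretion.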
ATXN2 expr inh – ATXN2 expression inhibition. HEK-293 ATXN2-luciferase reporter, luminescence, 24 h. Potency, µM (series often up to 57 µM), for inactives: at the highest dose activity change, negative = inhibition, usual class: inhibitors. actives 0.72% (n = 360,000); further: potency means the concentration at half of the fitted maximal effect; on the % scale 0 is the no-effect control and ±100 the full control effect; nearly all actives have a fitted effect of over 55% in size
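ATXN2-luciferase reporter cells (luciferase flanked by upstream and downstream ATXN2 gene portions) were treated 24 h at 37 °C with compounds at up to 57 uM. SteadyGlo luminescence gave expression; GF-AFC fluorescence gave viability.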
USP2a inh – inhibitors of human ubiquitin-specific protease USP2a; Potency, µM (series often up to 38.3 µM), for the others: at the highest dose activity change, negative = inhibition, actives largely listed as inhibitors; USP2 core, Ub-CHOP2 coupled fluorogenic reporter, 485/531; actives 0.01% (n = 330,000); AID 463254; O75604;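 further: potency means the concentration at half of the fitted maximal effect; plate controls were DMSO wells for no effect and full inhibition by NEM control for full effect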
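Cell-free coupled assay: 10nM USP2 core preincubated 30min RT with compound in Tris-HCl pH 8.0/CaCl2/CHAPS buffer, then 25nM Ub-CHOP2 and 25nM reporter substrate; fluorescence (Ex 485/Em 531) read after 60min RT, normalized to NEM inhibition, concentration-response curves fitted.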
USP1 inh – blocks the human USP1/UAF1 deubiquitinase complex; O94782; recombinant USP1/UAF1, Ub-Rhodamine cleavage fluorescence; Potency, µM (highest dose often 57.1 µM), without a hit: top-dose activity change, negative = inhibition, usual class: inhibitors; actives 0.23% (n = 390,000); AID 743255; further: potency means the concentration at half of the fitted maximal effect; on the % scale 0 is the no-effect control and ±100 the full control effect; nearly all actives have a fitted effect of over 60% in size
Target sequence (O94782 whole entry, looked up): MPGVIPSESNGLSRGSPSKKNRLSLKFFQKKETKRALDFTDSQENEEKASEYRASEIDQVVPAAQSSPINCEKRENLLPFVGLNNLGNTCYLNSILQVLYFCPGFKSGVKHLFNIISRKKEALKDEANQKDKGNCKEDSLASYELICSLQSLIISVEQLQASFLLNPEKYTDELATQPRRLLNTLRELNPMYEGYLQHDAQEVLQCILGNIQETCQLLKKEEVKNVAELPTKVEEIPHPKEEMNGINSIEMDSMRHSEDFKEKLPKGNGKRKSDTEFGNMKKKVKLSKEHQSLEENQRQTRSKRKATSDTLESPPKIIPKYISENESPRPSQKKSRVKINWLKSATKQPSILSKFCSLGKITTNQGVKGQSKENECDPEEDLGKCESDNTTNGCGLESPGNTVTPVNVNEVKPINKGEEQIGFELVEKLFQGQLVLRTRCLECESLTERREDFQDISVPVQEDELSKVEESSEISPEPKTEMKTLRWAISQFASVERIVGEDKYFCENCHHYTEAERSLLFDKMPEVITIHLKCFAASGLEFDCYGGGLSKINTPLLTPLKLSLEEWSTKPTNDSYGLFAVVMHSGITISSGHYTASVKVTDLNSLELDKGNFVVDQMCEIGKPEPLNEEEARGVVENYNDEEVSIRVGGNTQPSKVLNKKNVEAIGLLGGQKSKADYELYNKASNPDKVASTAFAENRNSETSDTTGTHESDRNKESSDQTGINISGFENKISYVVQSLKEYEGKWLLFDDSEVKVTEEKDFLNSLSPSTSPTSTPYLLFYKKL
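USP1/UAF1 complex (1 nM) preincubated 15 min at room temperature with compound, then Ub-Rho substrate (150 nM final) added. Kinetic fluorescence at 480/540 nm over 6 reads at 60 s intervals; 50 mM HEPES pH 7.8, 0.5 mM EDTA, 0.1 mg/ml BSA, 1 mM TCEP, 0.01% Tween-20.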
* hit, by the source's call; i = inactive; ? = inconclusive; / = no result shown; [ ] = remark or other dose. Unless noted, the call rests on the fitted dose curve; in most records, active means well fitted curve in the direction sought with a large enough effect; inconclusive means small, poorly fitted or top-dose-only effect, or another doubt; inactive means no such curve, though single readings can be large; an effect the other way counts as inactive or inconclusive.

SMILES	ATXN viability	IL1B secr inh	ATXN2 expr inh	USP2a inh	USP1 inh
Cc1ccc(C)c(-n2nnnc2Sc2nnnn2-c2ccccc2)c1	?	-108.9*	?	-0.1%	-10.1%
C(=N\N=C\c1ccccn1)/c1ccccn1	i	-3.3	-7.3%	3.2%	-22.5%
COc1cccc(/C=N/NC(=O)c2nnn(-c3nonc3N)c2C(C)C)c1OCc1ccc(F)cc1	i	-69.7*	?	-0.7%	-0.4%
c1cc2c3c(cccc3c1)C(N1CCOCC1)=N2	/	/	-7.1%	9.2%	-25.4%
Nc1cc(-c2ccc(Br)cc2)nn1S(=O)(=O)c1cccc2nsnc12	i	-64.7*	?	-8.7%	-26.9%
NC(=O)N/N=C/c1c(Sc2nnnn2-c2ccccc2)nc2ccccn2c1=O	?	-67.9*	/	2.3%	-13.9%
CCCc1cc(-c2[nH]ncc2-c2ccc(C(=O)OCC)o2)c(O)cc1O	?	-83.9*	-28.6%	-1.9%	-20.2%
Cc1ccc(N(Cc2cc(=O)[nH]c3ccccc23)C(=O)CCl)c(C)c1	?	-104.5*	?	2.6%	-3.2%
CCOC(=O)/C(=C/C=C1\Sc2cc(C)c(C)cc2N1CC)C(C)=O	i	-92.5*	-3.5%[11.3 µM]	?	25.1µM*
COc1ccc(CC(N)c2csc(Nc3ccc(C(=O)c4ccccc4)cc3)n2)cc1 (stereo not drawn)	?	-69.7*	35.5µM*	/	/
CCCCC[C@@H](/C=C/C1C(=O)C=C[C@H]1C/C=C\CCCC(=O)O)OC(C)=O (stereo partly drawn)	?	-77.2*	?	/	-19.4%
CCCCOc1ccc(CSC(=N)N)cc1Cl	?	-101.1*	25.1µM*	-0.5%	-2.7%
COc1ccc(C[C@H]2CN3C(=NC[C@@H]3Cc3ccc(O)cc3)N2CCNC(=O)c2ccc(C)c(Br)c2)cc1	/	-20.0	25.1µM*	1.4%	-21.7%
CN1C(=O)/C(=C2/C=Cc3ccccc3N2CCCS(=O)(=O)O)SC1=S	15.8µM*	-8.1	12.5%	-26.1%	?
CC1=NNC(=O)/C1=C\c1cn(-c2ccccc2)nc1-c1ccccc1	26.7µM*	-104.3*	?	0.1%	-23.0%
Fc1cccc(Cl)c1Cn1nnc2c(NCc3ccccn3)ncnc21	i	-59.4*	-0.9%	3.9%	-4.0%
CN(CC1CCCN(CCc2cccc(C(F)(F)F)c2)C1)C(=O)c1ccco1 (stereo not drawn)	i	11.3	-16.7%	-0.6%	-3.4%
CCOC(=O)/C(C#N)=C\c1ccc(N2CCN(C/C=C/c3ccccc3)CC2)cc1	i	6.4	-8.8%	5.7%	28.2µM*
O=C(NCC1CCCO1)c1cc2ccccc2cc1O (stereo not drawn)	i	5.1	50.4%	-1.7%	-16.9%
CCCOc1ccc(C(=O)C(CN2CCOCC2)c2ccccc2)cc1 (stereo not drawn)	?	-96.9*	20µM*	-0.6%	-11.1%
Cc1ccccc1N1CCN(CCc2nnc3n2CCCC3)CC1	i	/	8.5%	/	/
O=C(Nc1ccc(OC(F)(F)F)cc1)Nc1cccc([N+](=O)[O-])c1	15.8µM*	-106.0*	?	1.6%	-19.6%
Cc1ccc(C(=O)/C=C/c2ccccc2[N+](=O)[O-])cc1	?	-57.2*	?	0.1%	-5.8%
COC(=O)[C@H]1[C@H](c2ccccc2)[C@H](C(=O)OC)O[C@H]1c1ccccc1	i	14.7	-0.8%	/	-0.7%
COc1ccc(NC(=O)COC(=O)CNC(=O)C2CCCCC2)cc1OC	i	20.9	-2.1%	5.5%	-20.8%
SMILES	ATXN viability	IL1B secr inh	ATXN2 expr inh	USP2a inh	USP1 inh
CCOCc1cc(CN2CCN(c3ccccc3OC)CC2)c(O)c2ncccc12	/	/	/	/	-3.4%
O=C(Nc1cc2c(cc1Cl)-c1ccc([N+](=O)[O-])cc1C2=NO)C(F)(F)F	i	-65.0*	-32.2%	/	-12.8%
CC(=O)Oc1ccc(C#C/C=C2\c3ccccc3C(=O)N2c2ccccc2)cc1	?	-99.6*	?	-4.1%	?
CC(=O)c1cccc(NC(=S)NCc2ccccc2)c1	i	3.2	0.0%	-0.3%	-14.3%
O=C(C1=NNCC1c1ccccc1)C1OC1c1ccccc1 (stereo not drawn)	i	-89.4*	49.0%	11.5%	-2.1%
Cc1c(C(=O)N2CCN(Cc3ccccc3)CC2)oc2c1C(=O)CCC2	i	-2.3	/	-0.3%	-11.5%
Cn1nnnc1Sc1ncnc2scc(-c3cccc(S(C)(=O)=O)c3)c12	?	/	8.91µM*	-4.7%	/
CCCN1/C(=C2/SC(=S)N(CC)C2=O)C=Cc2ccccc21	?	-28.7	-6.7%	0.8%	-27.4%
Cn1nc(-c2ccc(C(=O)Nc3cccc(Cl)c3)cc2)c2ccccc2c1=O	39.8µM*	-13.4	15.8µM*	4.0%	-0.3%
Cc1csc(N/N=C/c2ccc([N+](=O)[O-])cc2)n1	i	-10.2	33.0%	-0.4%	-22.4%
Cc1ccc(OCCN2CCN(c3nc(NCc4ccco4)c4ccccc4n3)CC2)cc1	i	-60.4*	-4.6%	3.5%	-16.9%
O=C(NCC1Cc2cccc(-c3cnccn3)c2O1)C1COc2ccccc2O1 (stereo not drawn)	i	/	/	/	/
O=C(N/N=C/c1ccc(-c2ccccc2[N+](=O)[O-])o1)c1cccnc1	i	14.7	15.2%	4.5%	?
C=C(C)c1nc(Oc2ccccc2)nc(Oc2ccccc2)n1	/	-100.0*	?	/	-10.3%
COc1cc(S(=O)(=O)NCCOC23CC4CC(CC(C4)C2)C3)c(OC)cc1Cl	i	-55.4*	-18.6%	-15.1%	-12.3%
CCc1sc(C(=O)Nc2cccc(-n3cnnn3)c2)cc1C	i	?	?	0.4%	-24.4%
CCOC(=O)/C(=C/c1c(C)n(C)c2ccc([N+](=O)[O-])cc12)C(C)=O	?	-104.5*	-29.2%	2.4%	?
COc1cc(=O)n2c(c1C(=O)NCc1ccco1)CCN(C(=O)c1ccccc1-c1ncc[nH]1)CC2	i	/	/	/	/
CCCCNC(=O)C(NC(=O)c1ccc2c(c1)OCO2)C(=O)c1ccccc1 (stereo not drawn)	/	27.0	/	/	/
O=c1oc2ccc3ccccc3c2cc1-c1nnc(-c2ccccc2)o1	i	-58.3*	5.8%	3.2%	2.7%
COc1ccc(Cn2c(CO)cnc2SCc2ccc(F)cc2)cc1	i	/	3.2%	/	?
Cc1ccc2c(c1)C1CN(C)CCC1N2S(=O)(=O)c1cccc(C(F)(F)F)c1 (stereo not drawn)	i	-20.1	/	0.4%	-16.5%
Cn1c(-c2ccncc2)nc2cc(C(=O)N3CCCC3c3nccs3)cc(NC(=O)C3CCC3)c21 (stereo not drawn)	i	/	/	/	/
